Our source for the Potency and outcome values is PubChem BioAssay (NCATS).

Unmarked numbers belong to inactive results. Results filed as inconclusive are left out. The source made the active and inactive calls. Calls follow the shape of the dose curve; as a rule, active = well fitted curve in the direction sought with a large enough effect; inconclusive = small, poorly fitted or top-dose-only effect, or another doubt; inactive = no such curve, though single readings can be large; an effect the other way counts as inactive or inconclusive.

The target of assay [1] is Cytochrome P450 2D6 (Homo sapiens) (UniProt P10635). In words: qHTS Assay for Inhibitors and Substrates of Cytochrome P450 2D6 (AID 891). Also: potency is read from the fitted curve at half-maximal effect; nearly all actives have a fitted effect of over 60% in size. In outline: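 Luminescent read-out of luciferin formed by 5 nM human CYP2D6 demethylating 30 uM Luciferin-ME EGE (Km level) over 60 min at room temperature after NADPH regeneration addition. Data normalized to full inhibition by 1.43 uM quinidine.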
Cytochrome P450 2D6 (Homo sapiens), sequence (P10635 whole entry, looked up): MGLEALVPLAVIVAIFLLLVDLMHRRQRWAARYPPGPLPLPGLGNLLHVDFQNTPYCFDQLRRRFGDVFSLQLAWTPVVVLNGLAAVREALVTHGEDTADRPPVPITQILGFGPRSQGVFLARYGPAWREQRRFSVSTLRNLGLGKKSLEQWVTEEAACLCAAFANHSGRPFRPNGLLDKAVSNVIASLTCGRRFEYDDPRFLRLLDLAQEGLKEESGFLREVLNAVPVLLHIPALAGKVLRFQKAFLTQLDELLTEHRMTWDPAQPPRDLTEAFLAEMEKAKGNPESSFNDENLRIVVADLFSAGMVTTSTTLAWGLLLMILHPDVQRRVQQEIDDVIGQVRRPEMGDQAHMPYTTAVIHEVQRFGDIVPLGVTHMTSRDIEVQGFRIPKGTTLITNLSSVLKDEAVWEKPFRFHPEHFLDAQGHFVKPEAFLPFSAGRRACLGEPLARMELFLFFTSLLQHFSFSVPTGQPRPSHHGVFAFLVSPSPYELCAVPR

Assay [2] concerns the target ATP-dependent 6-phosphofructokinase (Trypanosoma brucei brucei) (UniProt O15648). The assay can be described thus: qHTS Assay to Find Inhibitors of T. brucei phosphofructokinase: hit validation (AID 492961).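 Also: luminescence reports ADP formed as PFK phosphorylates fructose-6-phosphate with ATP.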 In outline: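 PFK 1.25 nM, F6P 0.5 mM, ATP 0.1 mM, MgCl2 5 mM, 0.1 M TEA pH 8.0, Tween20 0.01%, BSA 0.1%; 45 min RT. ADP-Glo two-step detection, luminescence. qHTS titration; curve fitting with curve-class categorization.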
A general note: Quantitative high-throughput screening tests each substance at several concentrations.

Assay [3] in a line: S16 Schwann cell PMP22 intronic element firefly luciferase assay (AID 624032). Also: nearly all actives have a fitted effect of over 30% in size. The gist of the method:
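Rat S16 Schwann cells stably carrying a PMP22 intronic element-driven Fluc reporter were seeded overnight, then exposed to compounds for 24 h at 37 °C. Luminescence was normalized to PTC124 (positive control) and DMSO (0% activity).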

The test system of assay [4] is 7G8. The assay can be described thus: qHTS profiling for inhibitors of Plasmodium falciparum proliferation (AID 504749). Also: nearly all actives have a fitted effect of over 60% in size. Also: potency is read from the fitted curve at half-maximal effect. The following applies: P. falciparum in erythrocytes, SYBR Green DNA, 72 h; series mostly up to 12.8 µM. In outline:
(§1)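 Quantitative HTS: compounds pinned into medium, infected erythrocytes added (0.3% parasitemia, 2.5% hematocrit), 72 h culture at 37 C under 5% CO2. Saponin/Triton lysis with SYBR Green I, overnight RT, then fluorescence read.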

Assay [5] deals with CP237. The assay is described as above. The following applies: P. falciparum in erythrocytes, SYBR Green DNA, 72 h; series mostly up to 12.8 µM. In outline:
as §1

In assay [6] the test system is CP335. The description is as above. To be noted: P. falciparum in erythrocytes, SYBR Green DNA, 72 h; series mostly up to 12.8 µM. The gist of the method:
as §1

Assay [7] has as its system DFO2036. The assay is described as above. To be noted: P. falciparum in erythrocytes, SYBR Green DNA, 72 h; series mostly up to 12.8 µM. In outline:
as §1

Assay [8] relates to GB4. The description is as above. The following applies: P. falciparum in erythrocytes, SYBR Green DNA, 72 h; series mostly up to 12.8 µM. The gist of the method:
as §1

Assay [9] concerns P94_40. Described as above. The following applies: P. falciparum in erythrocytes, SYBR Green DNA, 72 h; series mostly up to 12.8 µM. In outline:
as §1

Assay [10] concerns CP291. The assay is described as above. To be noted: P. falciparum in erythrocytes, SYBR Green DNA, 72 h; series mostly up to 12.8 µM. In outline:
as §1

The test system of assay [11] is DIV14. The assay is described as above. The following applies: P. falciparum in erythrocytes, SYBR Green DNA, 72 h; series mostly up to 12.8 µM. In outline:
as §1

For assay [12], the system named is PC26. The assay is described as above. To be noted: P. falciparum in erythrocytes, SYBR Green DNA, 72 h; series mostly up to 12.8 µM. The gist of the method:
as §1

The target in assay [13] is Cytochrome P450 2C9 (Homo sapiens) (UniProt P11712). In words: qHTS Assay for Inhibitors and Substrates of Cytochrome P450 2C9 (AID 883). Also: nearly all actives have a fitted effect of over 60% in size. In outline: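 Human CYP2C9 (10nM) hydroxylated Luciferin-H (100uM, at its KM) to luciferin in 25mM KPO4. Compound was preincubated 10 min at 37C, then NADPH regeneration started a 60 min reaction at 37C. Luminescence was read after detection reagent, normalized to 57uM sulphaphenazole.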
Cytochrome P450 2C9 (Homo sapiens), sequence (P11712 whole entry, looked up): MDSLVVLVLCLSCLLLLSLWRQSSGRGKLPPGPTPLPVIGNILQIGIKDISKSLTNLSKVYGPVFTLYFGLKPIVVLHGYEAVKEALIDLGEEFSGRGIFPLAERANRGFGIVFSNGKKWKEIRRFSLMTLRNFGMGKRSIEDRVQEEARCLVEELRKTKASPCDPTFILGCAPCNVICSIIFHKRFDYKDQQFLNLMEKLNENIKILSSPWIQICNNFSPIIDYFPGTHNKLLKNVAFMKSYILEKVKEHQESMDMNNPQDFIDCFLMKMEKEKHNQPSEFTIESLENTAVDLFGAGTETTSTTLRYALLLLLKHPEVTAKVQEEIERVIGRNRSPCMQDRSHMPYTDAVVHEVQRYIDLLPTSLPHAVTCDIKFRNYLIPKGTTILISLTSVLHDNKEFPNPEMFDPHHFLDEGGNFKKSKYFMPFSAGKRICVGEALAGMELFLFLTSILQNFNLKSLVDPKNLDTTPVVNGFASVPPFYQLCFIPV

Assay [14] concerns CP260. In words: qHTS profiling for inhibitors of Plasmodium falciparum proliferation (AID 504749). Also: nearly all actives have a fitted effect of over 60% in size. Also: potency is read from the fitted curve at half-maximal effect. To be noted: P. falciparum in erythrocytes, SYBR Green DNA, 72 h; series mostly up to 12.8 µM. In outline:
as §1

Assay [15] deals with HB3. The assay is described as above. To be noted: P. falciparum in erythrocytes, SYBR Green DNA, 72 h; series mostly up to 12.8 µM. The gist of the method: as §1
Assay [16] concerns ICS. Described as above. To be noted: P. falciparum in erythrocytes, SYBR Green DNA, 72 h; series mostly up to 12.8 µM. The gist of the method:
as §1

For assay [17], the system named is W2. The assay is described as above. To be noted: P. falciparum in erythrocytes, SYBR Green DNA, 72 h; series mostly up to 12.8 µM. In outline:
as §1

Assay [18] addresses Cytochrome P450 3A4 (Homo sapiens) (UniProt P08684). The assay can be described thus: qHTS Assay for Inhibitors and Substrates of Cytochrome P450 3A4 (AID 884). Also: nearly all actives have a fitted effect of over 50% in size. In outline: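 Luminescent readout of luciferin produced by CYP3A4 (20 nM) dealkylation of Luciferin-PPXE, 25 uM (its KM). NADPH-driven reaction ran 60 min at RT after 10 min compound preincubation; data scaled to 57 uM ketoconazole as 100% inhibition.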

The target is the same in assay [19]. In words: qHTS Assay for Activators of Cytochrome P450 3A4 (AID 885). Also: nearly all actives have a fitted effect of over 65% in size. The gist of the method: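 Activators are scored by enhanced luminescence from CYP3A4 conversion of luciferin-PPXE (25uM, equal to KM) to luciferin, after 60 min at RT with an NADPH-regenerating system.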
In assay [20] the target is Cytochrome P450 2C19 (Homo sapiens) (UniProt P33261). The assay can be described thus: qHTS Assay for Inhibitors and Substrates of Cytochrome P450 2C19 (AID 899). Also: nearly all actives have a fitted effect of over 60% in size. The gist of the method:
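Human CYP2C19 (5nM) with Luciferin-H EGE at 10uM (its KM) in 50mM KPO4 was preincubated with compound for 10 min at 37C. NADPH regeneration started a 60 min 37C reaction. Luciferin was read by luminescence, normalized to 57uM ketoconazole.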

ATP-dependent 6-phosphofructokinase (Trypanosoma brucei brucei), sequence (O15648 whole entry, looked up): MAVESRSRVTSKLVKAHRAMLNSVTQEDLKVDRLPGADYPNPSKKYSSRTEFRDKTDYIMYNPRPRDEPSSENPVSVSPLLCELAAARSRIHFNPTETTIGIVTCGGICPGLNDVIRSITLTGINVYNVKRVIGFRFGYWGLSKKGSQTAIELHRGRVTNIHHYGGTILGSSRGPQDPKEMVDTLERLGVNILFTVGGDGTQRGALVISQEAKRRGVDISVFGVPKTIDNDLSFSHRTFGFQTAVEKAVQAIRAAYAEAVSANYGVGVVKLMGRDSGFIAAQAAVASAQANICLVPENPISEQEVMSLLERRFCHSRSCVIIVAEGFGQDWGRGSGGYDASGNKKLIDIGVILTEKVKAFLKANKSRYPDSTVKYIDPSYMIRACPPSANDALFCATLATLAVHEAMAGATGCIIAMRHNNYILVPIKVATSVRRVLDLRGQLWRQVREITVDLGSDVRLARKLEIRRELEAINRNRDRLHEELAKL
Cytochrome P450 2C19 (Homo sapiens), sequence (P33261 whole entry, looked up): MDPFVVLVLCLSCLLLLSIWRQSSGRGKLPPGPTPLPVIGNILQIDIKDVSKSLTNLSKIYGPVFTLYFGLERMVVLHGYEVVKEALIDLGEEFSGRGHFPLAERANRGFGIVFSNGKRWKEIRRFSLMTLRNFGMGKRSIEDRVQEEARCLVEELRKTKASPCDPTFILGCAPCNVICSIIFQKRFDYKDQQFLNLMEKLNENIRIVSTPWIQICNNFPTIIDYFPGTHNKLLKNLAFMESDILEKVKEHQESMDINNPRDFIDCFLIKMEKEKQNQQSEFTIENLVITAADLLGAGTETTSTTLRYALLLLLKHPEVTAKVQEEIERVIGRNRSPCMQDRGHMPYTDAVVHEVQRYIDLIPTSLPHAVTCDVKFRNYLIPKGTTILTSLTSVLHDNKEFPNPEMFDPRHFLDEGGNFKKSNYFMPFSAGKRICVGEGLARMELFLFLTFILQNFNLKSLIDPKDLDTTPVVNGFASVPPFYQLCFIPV
Cytochrome P450 3A4 (Homo sapiens), sequence (P08684 whole entry, looked up): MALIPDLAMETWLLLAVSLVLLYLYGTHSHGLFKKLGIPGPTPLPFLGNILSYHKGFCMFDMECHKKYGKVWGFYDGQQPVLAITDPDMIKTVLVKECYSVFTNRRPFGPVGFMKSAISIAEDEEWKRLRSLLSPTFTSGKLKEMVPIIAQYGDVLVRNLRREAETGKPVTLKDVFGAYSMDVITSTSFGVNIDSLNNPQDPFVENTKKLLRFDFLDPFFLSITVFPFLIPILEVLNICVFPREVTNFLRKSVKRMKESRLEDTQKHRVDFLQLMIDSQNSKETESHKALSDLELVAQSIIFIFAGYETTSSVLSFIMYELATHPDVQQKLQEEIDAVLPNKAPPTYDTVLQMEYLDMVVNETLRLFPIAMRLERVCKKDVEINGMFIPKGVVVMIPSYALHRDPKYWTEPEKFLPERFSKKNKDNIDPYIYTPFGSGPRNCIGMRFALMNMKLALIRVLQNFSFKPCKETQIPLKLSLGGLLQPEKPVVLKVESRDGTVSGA

With `CC[N+](CC)(CC)CC[C@](O)(c1ccccc1)C1CCCCC1`, in assay [1], the Potency is 0.02 µM (active). For the same molecule, the molecule was called inactive in assay [2]. In addition, the Potency result in assay [3], in [4], in assay [5], in assay [6], in assay [7] and in [8] was “inactive” each time. For the same molecule, the Potency result in assay [9] was “inactive”.
On to `O=C1O[C@H](CN2CCOCC2)CN1/N=C\c1ccc([N+](=O)[O-])o1`, for which the Potency result in assay [3], in assay [10], in [6], in assay [11], in assay [8] and in assay [12] was “inactive” throughout. In addition, the Potency in [4] is 3.55 µM (active).
As to `C=CCOc1ccccc1OC[C@H](O)CNC(C)C`, the Potency result in assay [13], in assay [3], in [4], in assay [14], in assay [10] and in assay [6] was “inactive” throughout. The Potency entry in assay [7], in [11], in assay [15], in [16] and in assay [12] was “inactive” throughout. Besides, the call in [2] was inactive. Moreover, the Potency is 3.16 µM (active) in [5] and 1.14 µM (active) in assay [17].
Take `CC1(C)O[C@@H]2C[C@H]3[C@H]4C[C@H](F)C5=CC(=O)CC[C@]5(C)[C@@H]4[C@H](O)C[C@]3(C)[C@]2(C(=O)CO)O1`: the result in assay [2] was inactive. Besides, the Potency result in assay [5], in [14], in assay [10], in assay [6], in assay [7] and in assay [11] was “inactive” each time. In addition, the Potency entry in [8], in [15], in assay [16], in assay [9], in [12] and in [17] was “inactive” each time.
For the molecule `CNC[C@H](O)c1ccc(OC(=O)C(C)(C)C)c(OC(=O)C(C)(C)C)c1`, the call in [2] was inactive. Also, the Potency result in [5], in assay [14], in [10], in assay [6], in [7] and in assay [11] was “inactive” each time. Moreover, the Potency entry in assay [15] and in assay [9] was “inactive” in each case.
Turning to `CC(=O)O[C@]1(C(C)=O)CC[C@@H]2[C@@H]3C=C(C)C4=CC(=O)CC[C@@]4(C)[C@H]3CC[C@]21C`, the Potency result in [18], in assay [3], in assay [5], in [14], in assay [10] and in [6] was “inactive” throughout. Also, the Potency entry in assay [7], in assay [11], in assay [8], in [15], in assay [9] and in [17] was “inactive” throughout. Also, the call in assay [2] was inactive.
Regarding `CO[C@H]1[C@H](O[C@H]2O[C@@H](C)[C@@H](O[C@@H]3C[C@](C)(O)[C@H](OC(=O)CC(C)C)[C@H](C)O3)[C@@H](N(C)C)[C@@H]2O)[C@@H](CC=O)C[C@@H](C)[C@@H](O)/C=C\C=C/C[C@@H](C)OC(=O)C[C@H]1OC(C)=O`, the Potency result in assay [19] and in [3] was “inactive” in each case. Moreover, the outcome in assay [2] was inactive. In addition, the Potency in [17] is 1.61 µM (active).
Consider `CO[C@]1(NC(=O)C2SC(=C(C(N)=O)C(=O)O)S2)C(=O)N2C(C(=O)O)=C(CSc3nnnn3C)CS[C@H]21` (stereo not given in full), for which the Potency entry in [3], in assay [4], in assay [5], in assay [14], in assay [10] and in assay [7] was “inactive” each time. Besides, the Potency result in assay [11], in [8], in assay [15], in [16], in assay [9] and in assay [12] was “inactive” throughout. The Potency result in [17] was “inactive”.
With `C=CCN1C(=CCO)[C@H]2C[C@H]3[C@@H]1CC[C@@]31c3ccccc3N3C=C4[C@@H]5N(/C=C/2[C@H]31)c1ccccc1[C@]51CC[C@H]2[C@H]1C[C@@H]4/C(=C/CO)N2CC=C`, the Potency result in [3], in assay [4], in assay [5], in assay [14], in assay [10] and in assay [7] was “inactive” throughout. In addition, the Potency entry in assay [11], in [8], in [15], in assay [16], in assay [9] and in assay [12] was “inactive” in each case. Further, the Potency result in assay [17] is “inactive”.
In the case of `COc1ccc(C[C@@](C)(N)C(=O)O)cc1OC`, in [2], the molecule was called inactive. The Potency result in [4], in assay [5], in assay [14], in assay [10], in [7] and in assay [11] was “inactive” throughout. For the same molecule, the Potency entry in assay [8], in [15], in assay [16], in [9], in assay [12] and in assay [17] was “inactive” each time.
Regarding `COc1cc(N)c(Cl)cc1C(=O)N[C@H]1CCN(CCCOc2ccc(F)cc2)C[C@H]1OC`, the molecule was classed as inactive in assay [13], in assay [20] and in assay [2]. Also, the Potency in [4] is 5.01 µM (active); in assay [14] it was 3.16 µM (active); in assay [9], 3.16 µM (active); in assay [17], 5.1 µM (active).
As to `CCOC(=O)[C@H](CCc1ccccc1)N[C@@H](C)C(=O)N1[C@H](C(=O)O)C[C@H]2CCC[C@@H]21`, the molecule was classed as inactive in [20]. Also, the Potency result in assay [4], in assay [5], in assay [14], in [10], in assay [6] and in assay [11] was “inactive” in each case. Besides, the Potency result in assay [8], in assay [15], in assay [16], in [9], in assay [12] and in [17] was “inactive” in each case.
As to `C[N+]12CCC(CC1)[C@@H](OC(=O)C(O)(c1ccccc1)c1ccccc1)C2`, the Potency entry in assay [3], in [4], in assay [5], in [14], in [6] and in assay [15] was “inactive” each time. In addition, the Potency result in [16], in assay [9] and in assay [17] was “inactive” throughout.
In the case of `COc1ccc([C@@H]2CC(=O)c3c(O)cc(O[C@H]4O[C@@H](CO[C@H]5O[C@@H](C)[C@@H](O)[C@@H](O)[C@@H]5O)[C@@H](O)[C@@H](O)[C@@H]4O)cc3O2)cc1O`, the call in assay [2] was inactive. The Potency entry in [3], in assay [4], in assay [5], in assay [14], in assay [10] and in [7] was “inactive” each time. Also, the Potency result in assay [11], in assay [8], in assay [15], in assay [16], in assay [9] and in [12] was “inactive” each time. The Potency result in [17] is “inactive”.
In the case of `O=C(NC[C@@H](O)CO)c1c(I)c(C(=O)NC[C@@H](O)CO)c(I)c(N(CCO)C(=O)CO)c1I`, the result in [2] was inactive. Further, the Potency result in [3], in assay [4], in [5], in assay [14], in [10] and in assay [6] was “inactive” in each case. Further, the Potency result in assay [7], in assay [11], in [8], in assay [15], in [16] and in assay [12] was “inactive” each time. For the same molecule, the Potency result in assay [17] was “inactive”.
